Reference: PubChem BioAssay (NCI)
This is part of a sample that, as a whole, favours compounds with a hit. Of some 83,000 tested, about 20% had one in any assay.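 Activity criterion: percent growth below 10, measured after cells in 96-well plates were exposed to a single compound concentration for 48 hours.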 Active and inactive are the calls of the source.

Assays:
Assay in all cases: NCI-60 one-dose screen, 48 h (100 = growth as untreated, 0 = no growth, -100 = all killed)
HCT-15 colon = settings: 10 µM unless noted
HT29 colon = settings: 10 µM unless noted
SNB-75 CNS = settings: 10 µM unless noted
SNB-19 CNS = settings: 10 µM unless noted
U251 CNS = settings: 10 µM unless noted
PC-3 prostate = settings: 10 µM unless noted
SK-MEL-5 melanoma = settings: 10 µM unless noted
UACC-62 melanoma = settings: 10 µM unless noted
LOX IMVI melanoma = settings: 10 µM unless noted
SK-MEL-28 melanoma = settings: 10 µM unless noted
SK-MEL-2 melanoma = settings: 10 µM unless noted
SN12C renal = settings: 10 µM unless noted
UO-31 renal = settings: 10 µM unless noted
TK-10 renal = settings: 10 µM unless noted
ACHN renal = settings: 10 µM unless noted
A498 renal = settings: 10 µM unless noted
MOLT-4 leukemia = settings: 10 µM unless noted
CCRF-CEM leukemia = settings: 10 µM
CAKI-1 renal = settings: 10 µM unless noted
EKVX NSCLC = settings: 10 µM

Measured: growth

N#CCc1ncc(-c2ccc(C(F)(F)F)cc2)c(NC2CCCCCC2)n1
active: PC-3 prostate -3.13% [100 µM] | SK-MEL-2 melanoma -22.1% [100 µM] | A498 renal 1.91% [100 µM] | MOLT-4 leukemia -4.66% [100 µM]
inactive: HCT-15 colon 22.1% [100 µM] | HT29 colon 14% [100 µM] | SNB-75 CNS 52.5% [100 µM] | SNB-19 CNS 45.2% [100 µM] | U251 CNS 22.4% [100 µM] | SK-MEL-5 melanoma 22.9% [100 µM] | UACC-62 melanoma 42.1% [100 µM] | LOX IMVI melanoma 25% [100 µM] | SK-MEL-28 melanoma 65.8% [100 µM] | SN12C renal 30.4% [100 µM] | UO-31 renal 29.8% [100 µM] | TK-10 renal 61.2% [100 µM] | ACHN renal 18.4% [100 µM]

CC(=O)Nc1ccc(S(=O)(=O)Cl)cc1
inactive: HCT-15 colon 110% | HT29 colon 106% | SNB-75 CNS 94% | SNB-19 CNS 110% | U251 CNS 95.6% | PC-3 prostate 99.8% | SK-MEL-5 melanoma 98.3% | UACC-62 melanoma 97.9% | LOX IMVI melanoma 94.8% | SK-MEL-28 melanoma 117% | SK-MEL-2 melanoma 111% | SN12C renal 94.5% | UO-31 renal 97.2% | TK-10 renal 100% | ACHN renal 113% | A498 renal 101% | CCRF-CEM leukemia 90.9% | MOLT-4 leukemia 104%

CCOC1=C(Cl)C(=O)C(OCC)=C(Cl)C1=O
inactive: HCT-15 colon 107% | HT29 colon 101% | SNB-75 CNS 93.3% | SNB-19 CNS 96.3% | U251 CNS 104% | PC-3 prostate 104% | SK-MEL-5 melanoma 105% | UACC-62 melanoma 98.1% | LOX IMVI melanoma 104% | SK-MEL-28 melanoma 109% | SK-MEL-2 melanoma 100% | SN12C renal 98.8% | UO-31 renal 83.8% | TK-10 renal 104% | ACHN renal 106% | CAKI-1 renal 109% | MOLT-4 leukemia 88.1%
active: CCRF-CEM leukemia 9.18%

CC(=O)NCCN
inactive: HCT-15 colon 94% | HT29 colon 101% | SNB-75 CNS 89.7% | SNB-19 CNS 98.8% | U251 CNS 97.3% | PC-3 prostate 92.3% | SK-MEL-5 melanoma 108% | UACC-62 melanoma 102% | LOX IMVI melanoma 93.3% | SK-MEL-28 melanoma 108% | SK-MEL-2 melanoma 115% | SN12C renal 104% | UO-31 renal 98.4% | TK-10 renal 109% | ACHN renal 97.2% | CAKI-1 renal 84.7% | A498 renal 97.9% | MOLT-4 leukemia 102%

CCCCN(CCCC)c1ccc(C(=O)O)cc1
inactive: HCT-15 colon 97.3% | HT29 colon 108% | SNB-75 CNS 83.2% | SNB-19 CNS 84.8% | U251 CNS 100% | PC-3 prostate 102% | SK-MEL-5 melanoma 100% | UACC-62 melanoma 103% | LOX IMVI melanoma 99.4% | SK-MEL-28 melanoma 107% | SK-MEL-2 melanoma 83.5% | SN12C renal 97.9% | UO-31 renal 82.9% | TK-10 renal 86.3% | ACHN renal 105% | CAKI-1 renal 103% | A498 renal 98.2% | MOLT-4 leukemia 99%

CCCCCCCCCCCCCCCCNC(=S)N/N=C/c1ccc(O)cc1O
inactive: HCT-15 colon 50.7% | HT29 colon 37% | SNB-75 CNS 113% | SNB-19 CNS 89.1% | U251 CNS 59.6% | PC-3 prostate 63.5% | SK-MEL-5 melanoma 63.4% | UACC-62 melanoma 56.5% | LOX IMVI melanoma 60.6% | SK-MEL-28 melanoma 88.7% | SK-MEL-2 melanoma 75.4% | SN12C renal 74.2% | UO-31 renal 49.8% | TK-10 renal 57.8% | ACHN renal 77% | CAKI-1 renal 55.9% | A498 renal 91.1% | MOLT-4 leukemia 48.5%

COC(=O)/C=C1/CCCCC1(C)C(=O)OC (configuration not stated)
inactive: HCT-15 colon 93.1% | HT29 colon 102% | SNB-75 CNS 91.6% | SNB-19 CNS 102% | U251 CNS 97.2% | PC-3 prostate 102% | SK-MEL-5 melanoma 112% | UACC-62 melanoma 106% | LOX IMVI melanoma 102% | SK-MEL-28 melanoma 100% | SK-MEL-2 melanoma 108% | SN12C renal 101% | UO-31 renal 95.3% | TK-10 renal 104% | ACHN renal 112% | CAKI-1 renal 107% | A498 renal 107% | MOLT-4 leukemia 99.6%

COC(=O)[C@H](Cc1cn(C)cn1)NC(=O)[C@H](CC(=O)OCc1ccccc1)NC(=O)Nc1cc(C(F)(F)F)cc(C(F)(F)F)c1
active: HCT-15 colon -82.2% [100 µM] | HT29 colon -85.2% [100 µM] | SNB-75 CNS -98.6% [100 µM] | SNB-19 CNS -93% [100 µM] | U251 CNS -96.5% [100 µM] | PC-3 prostate -94.1% [100 µM] | SK-MEL-5 melanoma -97.3% [100 µM] | UACC-62 melanoma -98.3% [100 µM] | LOX IMVI melanoma -85.3% [100 µM] | SK-MEL-28 melanoma -95.6% [100 µM] | SK-MEL-2 melanoma -92.6% [100 µM] | SN12C renal -91.1% [100 µM] | UO-31 renal -96.3% [100 µM] | TK-10 renal -97.5% [100 µM] | ACHN renal -98.6% [100 µM] | CAKI-1 renal -91.9% [100 µM] | MOLT-4 leukemia -62.8% [100 µM]

CC(=O)CC(=O)OC/C=C(/C)CCC=C(C)C
inactive: HCT-15 colon 102% | HT29 colon 108% | SNB-75 CNS 105% | SNB-19 CNS 107% | U251 CNS 104% | PC-3 prostate 111% | SK-MEL-5 melanoma 99.6% | UACC-62 melanoma 97.9% | LOX IMVI melanoma 97.7% | SK-MEL-28 melanoma 113% | SK-MEL-2 melanoma 126% | SN12C renal 94.5% | UO-31 renal 102% | TK-10 renal 108% | ACHN renal 102% | A498 renal 117% | CCRF-CEM leukemia 116% | MOLT-4 leukemia 94.7%

CCOC(=O)/C(C#N)=C(/CC)OCC
inactive: HCT-15 colon 109% | HT29 colon 103% | SNB-75 CNS 90.8% | SNB-19 CNS 106% | U251 CNS 103% | PC-3 prostate 93.6% | SK-MEL-5 melanoma 110% | UACC-62 melanoma 110% | LOX IMVI melanoma 91.4% | SK-MEL-28 melanoma 106% | SK-MEL-2 melanoma 91.7% | SN12C renal 109% | UO-31 renal 84.1% | TK-10 renal 91.9% | ACHN renal 94.6% | CAKI-1 renal 95.4% | A498 renal 122% | MOLT-4 leukemia 85%

CCCCCCCCCCCCOC(=N)N(C)C
inactive: HCT-15 colon 96.7% | HT29 colon 102% | SNB-75 CNS 85.8% | SNB-19 CNS 96.1% | U251 CNS 94.8% | PC-3 prostate 91.4% | SK-MEL-5 melanoma 109% | UACC-62 melanoma 93.9% | LOX IMVI melanoma 74.2% | SK-MEL-28 melanoma 106% | SK-MEL-2 melanoma 95.8% | SN12C renal 101% | UO-31 renal 91% | TK-10 renal 94% | ACHN renal 93.6% | CAKI-1 renal 80.7% | A498 renal 103% | MOLT-4 leukemia 93.5%

CCCCCCN(CCCCCC)CCC(=O)Nc1ccc(S(=O)(=O)c2ccc(NC(=O)CCN(CCCCCC)CCCCCC)cc2)cc1
inactive: HCT-15 colon 72.9% | HT29 colon 29.9% | SNB-75 CNS 71.3% | SNB-19 CNS 88% | U251 CNS 88.4% | PC-3 prostate 76.6% | SK-MEL-5 melanoma 90% | UACC-62 melanoma 91.3% | LOX IMVI melanoma 76.5% | SK-MEL-28 melanoma 91.9% | SK-MEL-2 melanoma 122% | SN12C renal 81.4% | UO-31 renal 52.3% | TK-10 renal 109% | ACHN renal 88.3% | CAKI-1 renal 86.6% | CCRF-CEM leukemia 51.3% | MOLT-4 leukemia 59.1%

BrCCCOc1ccc(Oc2ccc(OCCCBr)cc2)cc1
inactive: HCT-15 colon 93.3% | HT29 colon 107% | SNB-75 CNS 86.6% | SNB-19 CNS 92.5% | U251 CNS 88.1% | PC-3 prostate 101% | SK-MEL-5 melanoma 97% | UACC-62 melanoma 94.5% | LOX IMVI melanoma 50.5% | SK-MEL-28 melanoma 99% | SK-MEL-2 melanoma 97.4% | SN12C renal 95.3% | UO-31 renal 105% | TK-10 renal 108% | ACHN renal 120% | CAKI-1 renal 112% | A498 renal 99.4% | MOLT-4 leukemia 96.4%

O=C(CCC(=O)N(CCO)CCO)N(CCO)CCO
inactive: HCT-15 colon 94.9% | HT29 colon 98.6% | SNB-75 CNS 94% | SNB-19 CNS 108% | U251 CNS 105% | PC-3 prostate 100% | SK-MEL-5 melanoma 114% | UACC-62 melanoma 109% | LOX IMVI melanoma 101% | SK-MEL-28 melanoma 106% | SK-MEL-2 melanoma 102% | SN12C renal 106% | UO-31 renal 86% | TK-10 renal 99.5% | ACHN renal 107% | CAKI-1 renal 93.3% | A498 renal 120% | MOLT-4 leukemia 90.8%

COC(=O)c1cc(Nc2ccc(O)c3c2C(=O)c2c([N+](=O)[O-])ccc(O)c2C3=O)cc(C(=O)OC)c1
active: SK-MEL-5 melanoma -49%
inactive: HCT-15 colon 16.3% | HT29 colon 36.5% | SNB-75 CNS 59.1% | SNB-19 CNS 76.9% | U251 CNS 74.8% | PC-3 prostate 70.9% | UACC-62 melanoma 48.8% | LOX IMVI melanoma 59.5% | SK-MEL-28 melanoma 30.8% | SK-MEL-2 melanoma 10.6% | SN12C renal 70.5% | UO-31 renal 67.1% | TK-10 renal 60.4% | ACHN renal 90.5% | A498 renal 93.8% | CCRF-CEM leukemia 23% | MOLT-4 leukemia 25.5%

O=C(c1ccccc1)c1ccccc1-c1ccccc1
active: HT29 colon -25.8% | SNB-75 CNS 3.14% | TK-10 renal 8.04%
inactive: HCT-15 colon 17.8% | SNB-19 CNS 34.7% | U251 CNS 25.4% | PC-3 prostate 41.4% | SK-MEL-5 melanoma 25% | UACC-62 melanoma 34.5% | LOX IMVI melanoma 31.6% | SK-MEL-28 melanoma 50.1% | EKVX NSCLC 58.8% | SN12C renal 31.3% | UO-31 renal 44.5% | ACHN renal 33.7% | CAKI-1 renal 17.4% | A498 renal 43.1% | CCRF-CEM leukemia 11% | MOLT-4 leukemia 30.4%
